PubChem BioAssay (NCI)
This is part of a sample that, as a whole, favours compounds with a hit. Of some 83,000 tested, about 20% had one in any assay.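 Results are percent growth after 48 hours of single-concentration exposure. 100 means growth as in untreated cells, lower positive values show inhibition; negative values down to -100 show cell death.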 Activity calls are given as the source filed them. The calls were made as follows: active = growth percent below 10; inactive = the rest.

Columns and labels:
Assay in all cases: NCI-60 one-dose screen, 48 h (100 = growth as untreated, 0 = no growth, -100 = all killed)
Details in all cases: 10 µM unless noted
NCI/ADR-RES ovarian = tested on: NCI/ADR-RES ovarian
T-47D breast = tested on: T-47D breast
BT-549 breast = tested on: BT-549 breast
MDA-MB-435 melanoma = tested on: MDA-MB-435 melanoma
SW-620 colon = tested on: SW-620 colon
MCF7 breast = tested on: MCF7 breast
HCT-116 colon = tested on: HCT-116 colon
HCC-2998 colon = tested on: HCC-2998 colon
KM12 colon = tested on: KM12 colon

Measured: growth

COc1ccc2c(c1)c(-c1nc(-c3cn(C)c4ncccc34)cs1)cn2CCCCN1CCCCC1
active: NCI/ADR-RES ovarian 5.12% | MDA-MB-435 melanoma -88.9% | SW-620 colon -64.3% | MCF7 breast -76.5% | HCT-116 colon -93% | KM12 colon -68.7%
inactive: T-47D breast 61% | BT-549 breast 85.1% | HCC-2998 colon 95.3%

CCOc1ccccc1C(=O)OCC(Cl)(Cl)Cl
inactive: NCI/ADR-RES ovarian 108% | T-47D breast 90.6% | BT-549 breast 106% | MDA-MB-435 melanoma 107% | SW-620 colon 110% | MCF7 breast 99.4% | HCT-116 colon 105% | HCC-2998 colon 101% | KM12 colon 101%

CCCC(C)C1(CC)C(=O)NC(=O)N(C)C1=O (configuration not stated)
inactive: NCI/ADR-RES ovarian 104% | T-47D breast 87% | BT-549 breast 105% | MDA-MB-435 melanoma 97.9% | SW-620 colon 101% | MCF7 breast 103% | HCT-116 colon 114% | HCC-2998 colon 97.9% | KM12 colon 110%

C=CC12CCN(CC1)C(C(O)c1ccnc3ccc(OC)cc13)C2 (configuration not stated)
inactive: NCI/ADR-RES ovarian 91.8% | T-47D breast 82.5% | BT-549 breast 103% | MDA-MB-435 melanoma 56.5% | SW-620 colon 88.9% | MCF7 breast 66.5% | HCT-116 colon 60.5%
active: HCC-2998 colon -34.8%

O=C(CCl)c1ccc([N+](=O)[O-])o1
active: NCI/ADR-RES ovarian -49.5% | T-47D breast -53.5% | MDA-MB-435 melanoma -4.26% | SW-620 colon -97% | HCT-116 colon -100% | KM12 colon -21.2%
inactive: BT-549 breast 44.3% | MCF7 breast 18.6% | HCC-2998 colon 31.1%

Cc1ccc(C(=O)NCCCOc2ccc(N)cc2Cl)cc1S(=O)(=O)F
inactive: NCI/ADR-RES ovarian 103% | T-47D breast 81.9% | BT-549 breast 98% | MDA-MB-435 melanoma 90.9% | SW-620 colon 104% | MCF7 breast 103% | HCT-116 colon 98.9% | HCC-2998 colon 106% | KM12 colon 90.8%

COc1ccc(/C=C\c2cc(OC)c(OC)c(OC)c2)c(NS(=O)(=O)c2ccc(F)cc2)c1O
inactive: T-47D breast 103% | BT-549 breast 24% | SW-620 colon 21.1% | HCC-2998 colon 14.9%
active: NCI/ADR-RES ovarian 2.13% | MDA-MB-435 melanoma -34.9% | MCF7 breast 9.22% | HCT-116 colon 7.7% | KM12 colon 1.13%

O=C(CCCCCNC1=CC(=O)c2ccccc2C1=O)NCCC[Te]c1ccccc1
active: NCI/ADR-RES ovarian -0.191% | T-47D breast -60.5% | BT-549 breast -27.7% | MDA-MB-435 melanoma -15.5% | SW-620 colon -7.07% | MCF7 breast 4.88% | HCT-116 colon -51% | HCC-2998 colon -48.7% | KM12 colon -41.6%

C/C1=C/C(=O)O[C@@H]2C[C@@H](CC[C@H](C)/C=C\C=C\CC1)O[C@@](O)([C@@H]1CSC(=O)N1CO)C2
active: BT-549 breast -13.3%
inactive: NCI/ADR-RES ovarian 47.6% | T-47D breast 56.8% | MDA-MB-435 melanoma 32% | SW-620 colon 53.2% | MCF7 breast 56.8% | HCT-116 colon 27.2% | HCC-2998 colon 34.7% | KM12 colon 62%

O=C(N/N=C/c1ccc(N(CCCl)CCCl)cc1)c1cccc2ccccc12
inactive: NCI/ADR-RES ovarian 72.9% | T-47D breast 73.3% | BT-549 breast 67.4% | MDA-MB-435 melanoma 13.8% | SW-620 colon 54.1% | MCF7 breast 35.4% | HCT-116 colon 48.1% | HCC-2998 colon 87.7% | KM12 colon 67.4%

Cc1cc(N(CCCl)CCCl)ccc1C=Nc1ccccc1-c1ccccc1
inactive: NCI/ADR-RES ovarian 59.8% | T-47D breast 27.5% | BT-549 breast 83.7% | MDA-MB-435 melanoma 93.5% | SW-620 colon 67% | MCF7 breast 39.1% | HCT-116 colon 75.8% | HCC-2998 colon 96.9% | KM12 colon 97.3%

CCN(CC)CCOC(=O)C(OC(C)C)(c1ccccc1)c1ccccc1
inactive: NCI/ADR-RES ovarian 100% | T-47D breast 93.8% | BT-549 breast 96.6% | MDA-MB-435 melanoma 103% | SW-620 colon 91.5% | MCF7 breast 95.3% | HCT-116 colon 78.4% | HCC-2998 colon 108% | KM12 colon 101%

CC(=O)O[C@H]1CC[C@H]2[C@@H]3CC=C4c5nc(-c6ccccc6)sc5CC[C@]4(C)[C@H]3CC[C@]12C
inactive: NCI/ADR-RES ovarian 71.1% | T-47D breast 52.4% | BT-549 breast 64.8% | MDA-MB-435 melanoma 59.2% | SW-620 colon 55% | MCF7 breast 67.7% | HCT-116 colon 51.2% | HCC-2998 colon 54% | KM12 colon 42.3%

CC(=O)O[C@H]1C(=O)[C@@]2(C)[C@H]([C@H](OC(=O)c3ccccc3)[C@]3(O)C[C@H](OC(=O)[C@H](OC(=O)OC[C@@H]4COC(C)(C)O4)[C@@H](NC(=O)c4ccccc4)c4ccccc4)C(C)=C1C3(C)C)[C@]1(OC(C)=O)CO[C@@H]1C[C@@H]2O
active: MDA-MB-435 melanoma -77.7% | HCT-116 colon 5.09% | HCC-2998 colon -4.98%
inactive: NCI/ADR-RES ovarian 80.9% | T-47D breast 25.5% | BT-549 breast 12.5% | SW-620 colon 26.5% | MCF7 breast 11% | KM12 colon 10.7%

CC(=O)OCc1cc[c]([Hg][Cl])o1
inactive: NCI/ADR-RES ovarian 77.1% | T-47D breast 17.8% | BT-549 breast 14.3% | MDA-MB-435 melanoma 29.4% | SW-620 colon 25.4% | MCF7 breast 20.2% | HCT-116 colon 35.7% | HCC-2998 colon 76.4% | KM12 colon 91.8%

COC(=O)[C@@H](C)C[C@H](Cc1ccccc1)NC(=O)c1csc([C@@H](C[C@H](C(C)C)N(C)C(=O)[C@@H](NC(=O)[C@H]2CCCN2C)C2CC2)OC(C)=O)n1
active: BT-549 breast -9.2% | MDA-MB-435 melanoma -20.6% | HCT-116 colon 1.11% | KM12 colon 1.92%
inactive: NCI/ADR-RES ovarian 12.4% | T-47D breast 40.9% | SW-620 colon 30.6% | MCF7 breast 21.7% | HCC-2998 colon 14.8%

Clc1cc(N2CC2)nc(N2CC2)n1
inactive: NCI/ADR-RES ovarian 71.7% | T-47D breast 87.3% | BT-549 breast 71.8% | MDA-MB-435 melanoma 93.7% | SW-620 colon 61.6% | MCF7 breast 34.2% | HCT-116 colon 64.9% | HCC-2998 colon 78.2% | KM12 colon 97.3%

CC(=O)OC1C(OC/C2=C/C3[C@@H](C(C)C)CC=C(C)[C@@H]3CC(OC(=O)/C=C/c3cn(C)cn3)[C@]3(C)C=C[C@@]2(O)O3)OCC(O)C1O (some centres not stated)
active: BT-549 breast -14.3% | MDA-MB-435 melanoma -52.3% | HCT-116 colon 4.11% | HCC-2998 colon -44.1%
inactive: NCI/ADR-RES ovarian 80.8% | T-47D breast 23% | SW-620 colon 35.8% | MCF7 breast 13.5% | KM12 colon 14.1%

O=[N+]([O-])c1cc(I)cc([N+](=O)[O-])c1
inactive: NCI/ADR-RES ovarian 96.6% | T-47D breast 95.8% | BT-549 breast 101% | MDA-MB-435 melanoma 101% | SW-620 colon 106% | MCF7 breast 80.7% | HCT-116 colon 94.8% | HCC-2998 colon 104% | KM12 colon 102%

O=C(CC1(O)C(=O)N(Cc2ccccc2)c2ccccc21)c1ccc(C(=O)NCC2CCC3(CC2)OOC2(CCCCC2)OO3)cc1 (configuration not stated)
active: NCI/ADR-RES ovarian -47.1% | T-47D breast -39.1% | BT-549 breast -31.1% | MDA-MB-435 melanoma -86.5% | SW-620 colon 6.2% | MCF7 breast 9.78% | KM12 colon -73.9%
inactive: HCT-116 colon 15.5% | HCC-2998 colon 73.4%

CC(=O)OCC1O[C@@H]([S-])C(OC(C)=O)[C@H](OC(C)=O)[C@@H]1OC(C)=O.[Au+].c1ccc(CN2[CH-]N(Cc3ccccc3)C(c3ccccc3)=C2c2ccccc2)cc1
active: T-47D breast -37.1% | BT-549 breast -30.2% | SW-620 colon 8.97% | MCF7 breast -3.49% | HCC-2998 colon -57.4%
inactive: NCI/ADR-RES ovarian 98.7% | MDA-MB-435 melanoma 48.4% | HCT-116 colon 18.8% | KM12 colon 59.6%

CCCCCCCCCCCCCCCCCC1OC[C@@H](COC(=O)O[C@@H](C(=O)O[C@H]2C[C@@]3(O)[C@@H](OC(=O)c4ccccc4)[C@@H]4[C@]5(OC(C)=O)CO[C@@H]5C[C@H](O)[C@@]4(C)C(=O)[C@H](OC(C)=O)C(=C2C)C3(C)C)[C@@H](NC(=O)c2ccccc2)c2ccccc2)O1 (some centres not stated)
inactive: NCI/ADR-RES ovarian 106% | T-47D breast 51.9% | BT-549 breast 55.2% | SW-620 colon 45.7% | MCF7 breast 24.9% | HCT-116 colon 23.4% | HCC-2998 colon 56.8% | KM12 colon 28.7%
active: MDA-MB-435 melanoma -41.2%

C[C@]12CCc3nc(Nc4ccccc4F)sc3C1=CC[C@@H]1[C@@H]2CC[C@]2(C)C(=O)CC[C@@H]12
active: SW-620 colon -12.6% | HCT-116 colon -22.4%
inactive: NCI/ADR-RES ovarian 73.9% | T-47D breast 37.5% | BT-549 breast 66.2% | MDA-MB-435 melanoma 52.5% | MCF7 breast 12.5% | HCC-2998 colon 80.1% | KM12 colon 42.5%

CN(C)C(=O)Oc1ccccc1-c1ccccc1
inactive: NCI/ADR-RES ovarian 102% | T-47D breast 93.3% | BT-549 breast 90.7% | MDA-MB-435 melanoma 112% | SW-620 colon 109% | MCF7 breast 105% | HCT-116 colon 111% | HCC-2998 colon 96.1% | KM12 colon 103%

CCOC(=O)c1c(C)n(Cc2ccccc2)c2cc(CN(C)C)c(O)cc12
inactive: NCI/ADR-RES ovarian 63.5% | T-47D breast 61.1% | BT-549 breast 64.7% | MDA-MB-435 melanoma 80.3% | SW-620 colon 63% | MCF7 breast 55.3% | HCT-116 colon 51.7% | HCC-2998 colon 55.4% | KM12 colon 76.5%

O=C(Nc1ccc(Cl)cc1)Nc1nccs1
active: NCI/ADR-RES ovarian 8.57% | MDA-MB-435 melanoma -49.4%
inactive: T-47D breast 40.1% | BT-549 breast 44.1% | SW-620 colon 26.4% | MCF7 breast 15.2% | HCT-116 colon 41.2% | HCC-2998 colon 69.5% | KM12 colon 34.3%

C[C@@]12CC[C@@H](O)C[C@@H]1CC[C@H]1[C@H]2CC[C@@]2(C)[C@H](c3ccc(=O)oc3)CC[C@@]12O
active: NCI/ADR-RES ovarian -39.6% | T-47D breast -18.1% | BT-549 breast -84.2% | MDA-MB-435 melanoma -81.9% | SW-620 colon -68.3% | MCF7 breast -27% | HCT-116 colon -76% | HCC-2998 colon -50.7% | KM12 colon -87.6%
